Measurements from PubChem BioAssay AID1159580 (chemical genetic matrix, 2015).
About 2,000 (36%) of roughly 5,500 compounds were called active. Inconclusive results (about 18%) are left out. Cut-off read from the data, not from the text of the source: active = normalized growth mostly below about 0.91 (no sharp cut-off); inconclusive = no clear call, values can overlap the other calls; inactive = mostly above about 0.92. Some of the results follow.

Experiment: chemical genetic growth profiling, strain panel (AID 1159580);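 note: tested at 20 µM; growth read once vehicle control cultures reached saturation at 30 °C; 1 = growth at the plate median or of vehicle wells; lower values mean less growth of the strain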
Details: growth OD

Measured: normalized growth

CCCCC(=O)N(Cc1ccc(-c2ccccc2-c2nn[nH]n2)cc1)[C@H](C(=O)O)C(C)C
inactive: S. cerevisiae deletion strains, locus YJR066W, strain TOR1, hits give low values 0.959 | S. cerevisiae deletion strains, locus YJR075W, strain HOC1, hits give low values 1 | S. cerevisiae deletion strains, locus YKL009W, strain mrt4, hits give low values 0.968 | S. cerevisiae deletion strains, locus YKL068W, hits give low values 0.964 | S. cerevisiae deletion strains, locus YKL085W, strain MDH1 (second series), hits give low values 0.959 | S. cerevisiae deletion strains, locus YKL085W, strain MDH1, hits give low values 0.959 | S. cerevisiae deletion strains, locus YKL160W, strain elf1, hits give low values 1.01 | S. cerevisiae deletion strains, locus YKL190W, strain CNB1, hits give low values 0.986 | S. cerevisiae deletion strains, locus YKR001C, strain vps1, hits give low values 0.987 | S. cerevisiae deletion strains, locus YKR026C, strain gcn3, hits give low values 0.985 | S. cerevisiae deletion strains, locus YKR091W, strain srl3, hits give low values 0.981 | S. cerevisiae deletion strains, locus YLL001W, strain dnm1, hits give low values 0.993 | S. cerevisiae deletion strains, locus YLL026W, hits give low values 0.998 | S. cerevisiae deletion strains, locus YLL041C, strain sdh2, hits give low values 1 | S. cerevisiae deletion strains, locus YLR027C, strain aat2, hits give low values 0.999 | S. cerevisiae deletion strains, locus YLR039C, strain RIC1, hits give low values 0.963 | S. cerevisiae deletion strains, locus YLR058C, strain SHM2, hits give low values 1 | S. cerevisiae deletion strains, locus YLR102C, strain apc9, hits give low values 0.975 | S. cerevisiae deletion strains, locus YLR113W, strain HOG1, hits give low values 0.987 | S. cerevisiae deletion strains, locus YLR221C, strain rsa3, hits give low values 0.977 | S. cerevisiae deletion strains, locus YLR258W, strain gsy2, hits give low values 0.989 | S. cerevisiae deletion strains, locus YLR262C, strain YPT6 (second series), hits give low values 1 | S. cerevisiae deletion strains, locus YLR262C, strain YPT6, hits give low values 0.981 | S. cerevisiae deletion strains, locus YLR268W, strain sec22, hits give low values 0.977 | S. cerevisiae deletion strains, locus YLR320W, strain mms22, hits give low values 0.993 | S. cerevisiae deletion strains, locus YLR330W, strain CHS5, hits give low values 0.99 | S. cerevisiae deletion strains, locus YLR342W, strain FKS1 (second series), hits give low values 1.01 | S. cerevisiae deletion strains, locus YLR342W, strain FKS1, hits give low values 1.02 | S. cerevisiae deletion strains, locus YLR357W, strain rsc2, hits give low values 0.976 | S. cerevisiae deletion strains, locus YLR370C, strain arc18, hits give low values 1 | S. cerevisiae deletion strains, locus YLR371W, strain rom2, hits give low values 0.977 | S. cerevisiae deletion strains, locus YLR384C, strain iki3, hits give low values 1.01 | S. cerevisiae deletion strains, locus YLR418C, strain cdc73, hits give low values 0.989 | S. cerevisiae deletion strains, locus YML016C, strain PPZ1, hits give low values 0.994 | S. cerevisiae deletion strains, locus YML032C, strain rad52, hits give low values 0.985 | S. cerevisiae deletion strains, locus YML120C, strain ndi1, hits give low values 0.981 | S. cerevisiae deletion strains, locus YML124C, strain tub3, hits give low values 0.985 | S. cerevisiae deletion strains, locus YMR058W, strain fet3, hits give low values 0.982 | S. cerevisiae deletion strains, locus YMR078C, strain ctf18, hits give low values 0.995 | S. cerevisiae deletion strains, locus YMR125W, strain sto1, hits give low values 0.932 | S. cerevisiae deletion strains, locus YMR129W, hits give low values 0.983 | S. cerevisiae deletion strains, locus YMR205C, strain PFK2, hits give low values 0.994 | S. cerevisiae deletion strains, locus YMR223W, strain ubp8, hits give low values 0.994 | S. cerevisiae deletion strains, locus YMR231W, strain pep5, hits give low values 1 | S. cerevisiae deletion strains, locus YMR263W, strain SAP30, hits give low values 0.975 | S. cerevisiae deletion strains, locus YMR307W, strain GAS1, hits give low values 1.04 | S. cerevisiae deletion strains, locus YNL067W, strain RPL9B, hits give low values 0.985 | S. cerevisiae deletion strains, locus YNL071W, strain lat1, hits give low values 0.991 | S. cerevisiae deletion strains, locus YNL128W, strain TEP1, hits give low values 0.969 | S. cerevisiae deletion strains, locus YNL153C, strain GIM3, hits give low values 0.991 | S. cerevisiae deletion strains, locus YNL183C, strain NPR1, hits give low values 0.956 | S. cerevisiae deletion strains, locus YNL209W, strain ssb2, hits give low values 0.989 | S. cerevisiae deletion strains, locus YNL233W, strain BNI4, hits give low values 0.995 | S. cerevisiae deletion strains, locus YNL248C, strain rpa49, hits give low values 0.947 | S. cerevisiae deletion strains, locus YNL250W, strain rad50, hits give low values 0.944 | S. cerevisiae deletion strains, locus YNL271C, strain bni1, hits give low values 0.98 | S. cerevisiae deletion strains, locus YNL298W, strain CLA4, hits give low values 0.971 | S. cerevisiae deletion strains, locus YNL307C, strain MCK1, hits give low values 0.98 | S. cerevisiae deletion strains, locus YNL322C, strain KRE1 (second series), hits give low values 0.988 | S. cerevisiae deletion strains, locus YNL322C, strain KRE1, hits give low values 0.981 | S. cerevisiae deletion strains, locus YNR049C, strain mso1, hits give low values 0.965 | S. cerevisiae deletion strains, locus YNR052C, strain pop2, hits give low values 0.991 | S. cerevisiae deletion strains, locus YOL006C, strain TOP1, hits give low values 1.01 | S. cerevisiae deletion strains, locus YOL012C, strain htz1 1.43 | S. cerevisiae deletion strains, locus YOL147C, strain pex11, hits give low values 0.98 | S. cerevisiae deletion strains, locus YOR001W, strain rrp6, hits give low values 0.988 | S. cerevisiae deletion strains, locus YOR061W, strain CKA2, hits give low values 0.985 | S. cerevisiae deletion strains, locus YOR069W, strain VPS5, hits give low values 0.989 | S. cerevisiae deletion strains, locus YOR070C, strain gyp1, hits give low values 0.994 | S. cerevisiae deletion strains, locus YOR080W, strain dia2, hits give low values 0.988 | S. cerevisiae deletion strains, locus YOR083W, strain WHI5, hits give low values 1.01 | S. cerevisiae deletion strains, locus YOR106W, strain vam3, hits give low values 0.998 | S. cerevisiae deletion strains, locus YOR136W, strain idh2, hits give low values 0.991 | S. cerevisiae deletion strains, locus YOR144C, strain elg1, hits give low values 0.988 | S. cerevisiae deletion strains, locus YOR231W, strain MKK1, hits give low values 0.963 | S. cerevisiae deletion strains, locus YOR265W, strain rbl2, hits give low values 0.999 | S. cerevisiae deletion strains, locus YOR270C, strain vph1, hits give low values 0.997 | S. cerevisiae deletion strains, locus YOR290C, strain snf2, hits give low values 0.962 | S. cerevisiae deletion strains, locus YOR316C, strain cot1, hits give low values 0.98 | S. cerevisiae deletion strains, locus YPL051W, strain arl3, hits give low values 1.01 | S. cerevisiae deletion strains, locus YPL055C, strain LGE1, hits give low values 0.974 | S. cerevisiae deletion strains, locus YPL078C, strain atp4, hits give low values 0.989 | S. cerevisiae deletion strains, locus YPL106C, strain sse1, hits give low values 0.956 | S. cerevisiae deletion strains, locus YPL240C, strain hsp82, hits give low values 1 | S. cerevisiae deletion strains, locus YPL241C, strain CIN2, hits give low values 0.991 | S. cerevisiae deletion strains, locus YPL256C, strain CLN2, hits give low values 0.908 | S. cerevisiae deletion strains, locus YPR119W, strain clb2, hits give low values 0.991 | S. cerevisiae deletion strains, locus YPR141C, strain kar3, hits give low values 0.963 | S. cerevisiae deletion strains, locus YPR163C, strain tif3, hits give low values 0.978 | S. cerevisiae deletion strains, locus YPR167C, strain met16, hits give low values 0.976 | S. cerevisiae deletion strains, strain wtn01, hits give low values 0.96 | S. cerevisiae strains, strain wild type, hits give low values 0.973
